High-throughput results: PubChem, National Center for Advancing Translational Sciences (NCATS)
This is a sample that favours compounds with a hit; in the whole collection about 10% have one here.
BAZ2B inh: qHTS Assay for Inhibitors of BAZ2B; Bromodomain adjacent to zinc finger domain protein 2B (Homo sapiens), Q9UIF8; AlphaScreen BAZ2B-H3K14Ac peptide displacement; 360,000 compounds, 4.4% hits; Potency, µM (doses to about 114 µM), hits mostly inhibitors; note: nearly all actives have a fitted effect of over 60% in size
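Multi-concentration screen (max 110 uM) measuring displacement of acetylated histone H3 peptide from BAZ2B by AlphaScreen, using 50 nM protein, 50 nM peptide and 10 ug/mL streptavidin donor plus Ni-chelate acceptor beads.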
JMJD2A Tudor: qHTS Assay for Inhibitors of JMJD2A-Tudor Domain; Lysine-specific demethylase 4A (Homo sapiens), O75164; AlphaScreen JMJD2A-Tudor / H3K4me3 peptide binding; Potency, µM (doses to about 114 µM), usual class: inhibitors; 390,000 compounds, 4.4% hits; note: nearly all actives have a fitted effect of over 50% in size
CtBP-E1A inh: qHTS Assay for Inhibitors of the CtBP/E1A Interaction; CtBP / adenovirus E1A interaction (AlphaScreen); AlphaScreen GST-E1A/His-CtBP binding, 1536-well; hits give low values; activity change, % (test concentration not listed); 340,000 compounds, 0.49% hits; in the data active = activity change below about -65%; inconclusive = mostly about -30% to -63%
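In 5 uL wells, 23 nL compound meets equimolar GST-E1A and His-CtBP (5X stock 125 nM each) for 2 h, 37 °C. Beads (5X, 50 ug/mL) then 1 h, 37 °C, dark.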
Six1-Eya2 inh: qHTS Assay for Inhibitors of the Six1/Eya2 Interaction. Homeobox protein SIX1 (Homo sapiens) + Protein phosphatase EYA2 (Homo sapiens), …. AlphaScreen GST-Six1/His-Eya2 binding, biochemical; hits give low values. activity change, % (test concentration not listed). 360,000 compounds, 0.56% hits. AID 651725, 2012; in the data active = activity change below about -65%; inconclusive = mostly about -30% to -63%
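AlphaScreen luminescence read after one hour at 37 °C in darkness. Pin-transferred compounds met GST-Six1 and His-Eya2 protein (5X stock 250 nM/500 nM) plus glutathione donor and Ni-chelate acceptor beads (5X, 50 ug/mL).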
G9a block: qHTS Assay for Inhibitors of Histone Lysine Methyltransferase G9a; Histone-lysine N-methyltransferase EHMT2 (Homo sapiens), Q96KQ7; G9a H3K9 monomethylation, AlphaScreen, 2 h; Potency, µM (highest dose often 102 µM), actives largely listed as inhibitors; 350,000 compounds, 8.8% hits; AID 504332, 2011; note: nearly all actives have a fitted effect of over 75% in size
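AlphaScreen detection with an anti-monomethyl H3K9 antibody quantified product after a 2 h room-temperature reaction containing 500 nM biotinylated H3K9 peptide, 20 µM SAM and 20 nM enzyme, which had been preincubated 15 min with compound.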
HP1b chromo inh: HTS for Inhibitors of HP1-beta Chromodomain Interactions with Methylated Histone Tails; AID 540317, 2011; Potency, µM (highest dose often 114 µM), usual class: inhibitors; Chromobox protein homolog 1 (Homo sapiens), P83916; AlphaScreen HP1-beta / biotin-H3K9me3 peptide binding; 390,000 compounds, 0.56% hits; note: nearly all actives have a fitted effect of over 70% in size
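AlphaScreen: HP1-beta (50 nM) preformed 30 min with biotin-H3(1-18)K9me3 peptide (50 nM) in PBS pH 7.4, 0.01% Tween-20. Compound added for 30 min at RT, then streptavidin donor/nickel chelate acceptor beads (10 ug/mL) for 30 min.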
A number is an active result; 0 = inactive; ? = inconclusive; - = no result shown; [ ] = dose if it differs, or a comment. Unless noted, calls come from the whole dose curve; as a rule, active = well fitted inhibition curve with a large enough effect; inconclusive = small, poorly fitted or top-dose-only effect; inactive = no such curve, though single readings can be large or run the other way.

SMILES	BAZ2B inh	JMJD2A Tudor	CtBP-E1A inh	Six1-Eya2 inh	G9a block	HP1b chromo inh
CCC(C)c1ccccc1NC(=O)CN(C)CCOc1ccc(Cl)cc1 (stereo not given)	0	0	0	0	0	0
Cc1c(C#N)c(O)[nH]c(=O)c1N=Nc1ccc(S(N)(=O)=O)cc1	0	?	?	0	79µM	?
COc1ccccc1S(=O)(=O)NCc1ccc(C(=O)NC2CCC(O)CC2)cc1 (stereo not given)	0	0	0	0	?	0
CCN(CC)Cc1oc(CO)cc(=O)c1O	32µM	?	0	0	13µM	?
CC(=O)N1CCc2c(sc3c2c(=O)n(CCc2ccccc2)c(=O)n3Cc2cccc(C)c2)C1	0	0	-	-	0	0
COc1ccccc1-c1nnc(C2CCN(S(=O)(=O)c3ccccc3[N+](=O)[O-])CC2)o1	0	0	0	0	39.8µM	0
O=C1C2C(c3ccccc3)CC=CC2C(c2ccc3ccccc3c2)N1Cc1ccccc1 (stereo not given)	-	0	-	-	-	0
COc1cc(/C=N/NC(=O)c2ccc3c(c2)OCCO3)c(Br)c(Br)c1O	0	0	-	?	45µM	0
Cn1cnnc1SCC(=O)Nc1ccc2nc(SCc3ccccc3F)sc2c1	?	0	0	0	?	0
Cc1ccc(-n2ncc(C(=O)N3CCc4ccccc4C3)c2NC(=O)c2ccco2)cc1C	0	0	0	0	25.1µM	0
COCCn1cnc2c1c(=O)n(Cc1c(F)cccc1Cl)c(=O)n2Cc1ccccc1	0	0	0	0	0	0
Cc1ccc(/C=N/NS(=O)(=O)c2ccc([N+](=O)[O-])cc2)o1	0	0	0	0	0	0
Cc1ccc(Cl)cc1NC(=O)N1CCC(CN2CCCCCC2)CC1	0	0	-	-	0	0
CCOc1ccc(N2C(=O)N(Cc3ccc(C)cc3C)c3ccccc3S2(=O)=O)cc1	0	0	-	-	0	0
CCCc1cc(-c2[nH]ncc2-c2ccc(C(=O)OCC)o2)c(O)cc1O	?	?	0	0	0	?
O=C(Cn1ncc2c1-c1ccccc1OC2)N1CCN(Cc2ccc3c(c2)OCO3)CC1	0	0	0	0	15.8µM	0
Cc1cccc(OCCCCCn2ccnc2)c1C	?	0	0	0	0	0
CCOC(=O)c1c(O)c(O)c(C(=O)OCC)n1-c1ccccc1	0	35.5µM	0	0	8.91µM	0
S=c1nc(COc2ccccc2)[nH]c2ccccc12	0	0	-	0	18µM	0
O=C(O)c1cccnc1C(=O)N1CCc2c([nH]c3ccccc23)C1C(F)(F)F (stereo not given)	0	?	0	0	56.2µM	0
COc1cccc(CCC(=O)N(C)C2CCCN(Cc3ccccc3F)C2)c1 (stereo not given)	0	0	-	0	0	0
Cc1ccc(C)c(NC(=O)CN2C(=O)c3cccc4cccc2c34)c1	0	0	-	-	0	0
CSc1nc(=NC(C)=O)ss1	?	32µM	0	0	?	?
O=Nc1ccc2oc(=O)ccc2c1	-	-	-	-	2.2µM	-
Cc1cccc(NC(=O)CSc2nc(-c3cccs3)nc3cc(=O)[nH]n23)c1	79µM	?	-	-	0	?
SMILES	BAZ2B inh	JMJD2A Tudor	CtBP-E1A inh	Six1-Eya2 inh	G9a block	HP1b chromo inh
COc1ccc(/C=C/C(=O)NCC(=O)N/N=C(/C)c2ccco2)cc1	0	0	0	0	0	0
CCNc1ccccc1CP(=O)(c1ccccc1)c1ccccc1O (stereo not given)	40µM	50µM	0	0	?	32µM
Cc1cc(C)c2oc(-c3cccc(NC(=O)c4ccc(-c5cccc([N+](=O)[O-])c5)o4)c3)nc2c1	0	0	-	-	0	0
COc1ccc(C(=S)N2CCOCC2)cc1OC(=O)c1cccc([N+](=O)[O-])c1	0	?	0	0	0	0
CCC(c1nc2ccccc2[nH]1)N(C(=O)C1=NNC(=O)CC1)c1ccccc1 (stereo not given)	-	-	0	0	-	-
CCOc1ccccc1-c1c2cc(O)c(=O)cc-2oc2cc(O)c(O)cc12	7.08µM	1µM	0	?	10µM	0
c1ccc(Nc2nc(NCc3ccco3)c3ccccc3n2)cc1	?	50µM	0	0	50µM	?
CC(=O)Nc1ccc(S(=O)(=O)N2CCN(S(=O)(=O)c3ccc4c(c3)OCCO4)CC2)cc1	-	0	-	-	-	-
COC(=O)c1c(C)nn(-c2ccc(F)cc2)c1-n1cccc1	0	0	-	-	0	0
COc1ccc(S(=O)(=O)N(C)C[C@H]2Oc3ccc(NS(=O)(=O)c4cccs4)cc3C(=O)N([C@H](C)CO)C[C@@H]2C)cc1	-	0	0	0	-	0
CSc1ccccc1C(=O)Nc1cc(C)ccc1C	0	0	-	0	39.8µM	0
COC(=O)c1ccc(Cl)cc1NC(=O)NC(C)c1c(-n2cccc2)sc(C)c1C (stereo not given)	0	0	-	-	0	0
O=C(N/N=C\c1ccc(O)c([N+](=O)[O-])c1)C1COc2ccccc2O1 (stereo not given)	0	0	-	0	-	0
COc1ccc(N2CCN(C(=O)C(=O)c3c(C)[nH]c4ccccc34)CC2)cc1	?	?	-	0	40µM	0
CCOC(=O)c1ccccc1NC(=O)c1cc2c(s1)-c1ccccc1SC2	0	0	-	-	0	0
CC(=O)Nc1ccc(NC(=O)C(C)OC(=O)c2ccc3[nH]c(C)c(C)c3c2)cc1 (stereo not given)	0	?	0	0	50µM	0
Cc1ccc(-c2c3c(=O)n(C)c(=O)n(C)c3cn2Cc2ccccc2)cc1	?	?	0	0	11.2µM	0
Cc1nc(N2CCCCC2)sc1C(=O)c1cccc([N+](=O)[O-])c1	40µM	?	0	0	?	?
COc1ccc(C2=NN(C(N)=S)C(c3ccco3)C2)cc1 (stereo not given)	?	0	0	0	22µM	0
O=C(C1CCCN(Cc2ccccc2F)C1)N1CCCCC1 (stereo not given)	20µM	3.98µM	0	0	10µM	44.7µM
Cc1ccc(SCCNC(=O)CN(c2cccc(C)c2C)S(C)(=O)=O)cc1	0	0	-	-	0	0
CCCN1CNc2c(c(=O)[nH]c(=S)n2CCc2cc(C)ccc2C)C1	-	0	-	-	-	0
CC(C)Oc1ccc(CN2CCC2(C)C(=O)Nc2cccc(Oc3ccccc3)c2)cc1 (stereo not given)	-	-	0	0	-	-
COc1ccc(-c2cc3nc(C)c(CCC(=O)Nc4cccc(C(F)(F)F)c4)c(C)n3n2)c(OC)c1	0	0	-	-	?	0
O=C(NCc1ccco1)c1ccc(C(=O)NCc2ccco2)cc1	-	0	0	0	-	0
FC(F)(F)c1ccccc1-c1cc(NCCN2CCOCC2)ncn1	-	-	-	-	0[0.501 µM]	-
